Our source for the viability decrease values is PubChem BioAssay.

SMILES strings stand for the structures. Active and inactive are the calls of the source.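 Rule for the calls: active = compounds lowering colon cancer cell viability after pretreatment blocking the GSK3B kinase; inactive = the rest.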

The experiment can be described thus: growth inhibition of GSK3B-pretreated HCT116 cells – cell-based, CellTiter-Glo, 0.2 to 20 µM (AID 1117336). The conditions noted are these: HCT116 viability after GSK3B inhibitor, at 20 µM, hits give high values. A general note: Cellular ATP, detected with luciferase, serves as a proxy for viable cell number.
For `C[C@]12CCC(=O)C=C1CC[C@@H]1[C@@H]2[C@@H](O)C[C@@]2(C)[C@H]1CC[C@]2(O)C(=O)COP(=O)(O)O`, the viability decrease was -2.5% (inactive).
As for `CCCc1ncc(C[n+]2ccccc2C)c(N)n1`, the figure is -5.4% (inactive); as for `COc1cc(NS(=O)(=O)c2ccc(N)cc2)nc(OC)n1`, -7.9% (inactive).
Take `Cc1cc(NC(=O)C2=C(O)c3ccccc3S(=O)(=O)N2C)no1`: the viability decrease was -24.5% (inactive).
The result for `O=C(O)[C@@H](O)[C@H](O)[C@H](O)[C@@H](O)C(=O)O` reads -8.4% (inactive); that for `CN1CCOC(c2ccccc2)c2ccccc2C1` (stereo not drawn), -52.9% (inactive); that for `Cc1cccc(N(C)C(=S)Oc2ccc3ccccc3c2)c1`, 50% (active).
The result for `O=C1c2ccccc2C(=O)C1c1ccccc1` reads -5.45% (inactive); that for `Cc1onc(-c2ccccc2Cl)c1C(=O)N[C@@H]1C(=O)N2[C@@H]1SC(C)(C)[C@@H]2C(=O)O`, -27.7% (inactive); that for `CO[C@]12C[C@@H](COC(=O)c3cncc(Br)c3)CN(C)[C@@H]1Cc1cn(C)c3cccc2c13`, 8.4% (inactive).
As for `Cc1ccccc1OCC(O)CO` (stereo not drawn), the figure is -10.2% (inactive).
Consider `Cc1ccc(C(C)C)cc2c(C)ccc1-2`, for which the viability decrease is -28.6% (inactive).
In the case of `O=C1C(=O)c2ccccc2C(O)=C1C1CCC(c2ccc(Cl)cc2)CC1` (stereo not drawn), the viability decrease was 96.3% (active).
As for `Cc1ccc2c(Cl)cc(Cl)c(O)c2n1`, the figure is -3.9% (inactive); as for `NC(N)=NS(=O)(=O)c1ccc(N)cc1`, 7.4% (inactive).
The result for `CCOc1ccc(NC(C)=O)cc1` reads -4.8% (inactive); that for `Cn1c(=O)c2c(ncn2CC(O)CO)n(C)c1=O` (stereo not drawn), -2.9% (inactive).
As for `Cc1cc(=O)n(-c2ccccc2)n1C`, the viability decrease is -26.3% (inactive).
In the case of `O=C(O)c1ccccc1Nc1cccc(C(F)(F)F)c1`, the viability decrease is 91.3% (active).
The result for `CC1=NN(c2ccccc2)C(=O)C1` reads 10.2% (inactive).
With `Cc1c(C(=O)O)c(O)cc2c1C(=O)c1c(O)c([C@@H]3O[C@H](CO)[C@@H](O)[C@H](O)[C@H]3O)c(O)c(O)c1C2=O`, the viability decrease was 46.7% (inactive).
The result for `CC(C)(Sc1cc(C(C)(C)C)c(O)c(C(C)(C)C)c1)Sc1cc(C(C)(C)C)c(O)c(C(C)(C)C)c1` reads -20.3% (inactive); that for `CN1C(C(=O)Nc2ccccn2)=C(O)c2sccc2S1(=O)=O`, -17.8% (inactive).
The result for `CCCCC(=O)O[C@]1(C(=O)CO)[C@@H](C)C[C@H]2[C@@H]3CCC4=CC(=O)C=C[C@]4(C)[C@@]3(F)[C@@H](O)C[C@@]21C` reads -106% (inactive); that for `COc1ccccc1OCC(O)CO` (stereo not drawn), -2.1% (inactive).
On to `CCCCOc1cc(C(=O)NCCN(CC)CC)c2ccccc2n1`, for which the viability decrease is -47.5% (inactive).
As for `CC1(C)O[C@H]2CC(=O)OC[C@]23[C@H]2CC[C@@]4(C)[C@H](c5ccoc5)OC(=O)[C@H]5O[C@]54[C@]2(C)C(=O)C[C@@H]13`, the viability decrease is 2.7% (inactive).
In the case of `CC1=CC(=O)c2ccccc2C1=O`, the viability decrease was 72.6% (active).
The result for `COc1ccc2c(c1)c(CC(=O)OCC(=O)O)c(C)n2C(=O)c1ccc(Cl)cc1` reads 4.9% (inactive); that for `CC/C(=C(/CC)c1ccc(O)cc1)c1ccc(O)cc1`, 90.8% (active); that for `COc1cc(C(=O)NCc2ccc(OCCN(C)C)cc2)cc(OC)c1OC`, 19.5% (inactive).
Regarding `O=C1c2ccccc2C(=O)c2c1ccc(O)c2O`, the viability decrease was 45.6% (inactive).
The result for `CCN(CC)CCOC(=O)C(c1ccccc1)c1ccccc1` reads -6.6% (inactive).
As for `CC1=C(C(=O)O)N2C(=O)[C@@H](NC(=O)[C@H](N)C3=CCC=CC3)[C@H]2SC1`, the viability decrease was 47.6% (inactive).
Take `NC(=O)NC1NC(=O)NC1=O` (stereo not drawn): the viability decrease was -10.1% (inactive).
Regarding `CC(C)NC[C@@H](O)COc1cccc2ccccc12`, the viability decrease was 6.9% (inactive).
The result for `N=C(N)N` reads -1.8% (inactive); that for `CCOC(=O)[C@H](CCc1ccccc1)N[C@@H](C)C(=O)N1CCC[C@H]1C(=O)O`, 1.3% (inactive).
